# PubChem BioAssay AID686978 (National Center for Advancing Translational Sciences (NCATS), 2013)
# About 64,000 (15%) of roughly 420,000 compounds were called active. About 27% were inconclusive and are not listed. Not all results are given here. A number with no mark means an inactive call. Calls follow the shape of the dose curve; as a rule, active = well fitted inhibition curve with a large enough effect; inconclusive = small, poorly fitted or top-dose-only effect; inactive = flat fitted curve, though single readings scatter.
# Test: qHTS for Inhibitors of human tyrosyl-DNA phosphodiesterase 1 (TDP1): qHTS in cells in absence of CPT; also: nearly all actives have a fitted effect of over 55% in size
# Settings: DT40 Tdp1-/- hTDP1 cells, no CPT, ATP luminescence, 48 h; activity change, negative = growth inhibition: at 46.2 µM (top of the series)
# Method in brief: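 Chicken DT40 Tdp1-/- cells complemented with human TDP1, screened without camptothecin (DMSO vehicle only), 400 cells/well. Compounds pin-transferred, cells incubated at 37 °C for at least 48 hr. Growth read as ATP-dependent luminescence (CellTiter-Glo, 30 min at RT).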
# % is scaled to controls: 0 for no effect and ±100 for the full control effect; potency is read from the fitted curve at half-maximal effect.
SMILES,"activity change, negative = growth inhibition [%]",Potency
CCOC(=O)Cc1csc(NC(NC(=O)OCC)(C(F)(F)F)C(F)(F)F)n1,-14.5,
N#Cc1ccc(CSc2ncccn2)cc1,19.3,
Cc1ccc(C(=O)N/N=C\c2cc(Br)c(Br)o2)cn1,,16.4 µM (active)
COc1ccc(C(=O)c2c(C)c(CCC#N)n3ccccc23)c(OC)c1,,20.6 µM (active)
COc1ccc(CCNC(=O)c2ccc(CSCc3ccc(C)cc3)o2)cc1OC,,23.1 µM (active)
CCNC(=S)Nc1cccc(Cl)c1C,-27.6,
CC(Sc1nncn1C)C(=O)Nc1ccccc1-c1ccccc1 (stereo not given),-0.357,
CCC(C)(C)NC(=O)C(c1ccc(O)cc1)N(Cc1ccco1)C(=O)CCC(=O)Nc1ccccn1 (stereo not given),-15.2,
CC1CCCN(S(=O)(=O)c2ccc3[nH]c(=O)cc(C(=O)NCCc4ccc(Cl)cc4)c3c2)C1 (stereo not given),3.52,
CCN1C(=O)c2ccccc2Sc2ccc(NC(=O)Cc3ccc(OC)cc3)cc21,-21.6,
CC[C@]12c3[nH]c4ccc(Cl)cc4c3CCN1C(=O)[C@@H](CC(=O)NCCN1CCOCC1)C[C@@H]2C(=O)N1CCN(C(=O)C2CC2)CC1,-1.26,
COc1ccc(CCN=C2SCC(=O)N2C)cc1OC,9.99,
O=C(CC1C(=O)NCCN1CC(c1ccccc1)c1ccccc1)NCC1CCOCC1 (stereo not given),-6.96,
OC[C@@H]1O[C@H](n2cnc3c(SCc4ccccc4)ncnc32)[C@H](O)[C@H]1O,,11.2 µM (active)
Cc1cc(C(=O)OC(C)C(=O)Nc2cccc(S(=O)(=O)N3CCOCC3)c2)c(C)o1 (stereo not given),-31.2,
Cc1cc(N2CCN(c3cccc(C(F)(F)F)c3)CC2)n2nc(-c3ccccc3)nc2n1,0.913,
CS(=O)(=O)N(CC(=O)N1CCCC1)Cc1ccccc1,-6.97,
CC(C)CC(CC(C)C)=NNC(=O)c1ccc(CSc2nncn2C)cc1,3,
CCOc1ccc(/C=N\NC(=O)c2c(C)nc3cc(C)ccn23)cc1,-19,
O=C(CNC(=O)c1cccnc1)N/N=C/c1cc(Br)c(O)c(Br)c1,-14.5,
O=C(CC(NCc1cccnc1)C(=O)O)Nc1ccc(O)cc1 (stereo not given),-3.74,
CCC(C(=O)Nc1ncccn1)(C(F)(F)F)C(F)(F)F,-8.1,
Cc1ccc(NC(=O)CN(C)C(=O)c2ccc(Cl)c(S(=O)(=O)NCc3ccco3)c2)cc1,11.9,
CSCc1nnc(NC(=O)c2ccc(S(=O)(=O)N3CCCCC3C)cc2)o1 (stereo not given),,20.6 µM (active)
CCCCCCCCC(=O)NCCOc1ccccc1,2.92,
CC1(C)C2CCC13CS(=O)(=O)NC3C2 (stereo not given),-2.28,
CCc1ccc(C2C(C#N)=C(N)Oc3n[nH]c(CC(=O)OC)c32)cc1 (stereo not given),-4.43,
COc1ccc(OC)c(-n2nnc(-c3nc(-c4cc(OC)c(OC)c(OC)c4)no3)c2C)c1,-28.3,
COc1cccc(NC(=O)CS(=O)(=O)c2cn(CC(=O)N3CCOCC3)c3ccccc23)c1,0.349,
COc1ccc(C(=O)CSc2c(C(C)C)cnc3c2c(=O)n(C)c(=O)n3C)cc1,,13 µM (active)
